# In PubChem BioAssay AID1508600 (Functional Genomics Laboratory (NCATS/FGL), 2020):
# The whole screen tested about 53,000 sequences, of which about 3,700 (7%) were called active.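 The calls were made as follows: active = gene knockdowns whose robust z-score for IL-1 alpha signal is at least 2 or at most -2, so actives lie on both sides; inactive = the rest.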 This excerpt belongs to a sample that is enriched for actives.
# Assay: Components of the Cytosolic LPS Sensing Pathway: Gene Identification via Genome-wide siRNA Screen;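 also: robust z of the log signal after scaling to non-targeting control siRNA wells of the plate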
# Details: RAW264.7 macrophages, IL-1a HTRF, actives lie on both sides, screened at 100 nM (by protocol), cells primed 5 h with Pam3CSK4 first
# Summary of the method: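 Knockdown: 100 nM siRNA, 48h, RAW264.7. Stimulation: Pam3CSK4 5 h, then LipidA via TransIT-TKO 24 h. Output: supernatant IL-1a HTRF, negative-control-normalized, log robust z-score; viability by CellTiter-Glo.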
row,Sequence,z-score
1,GGAGAAGGUGCUCAAGUUGTT against Henmt1,-2.45 (active)
2,CGGACUAUCUCUAUGAAGATT against Tas2r108,-0.587 (inactive)
3,GGGCACAUACUCAGAUGAATT against Ngfr,-0.62 (inactive)
4,GGUGAUCACUCUCUCUGAATT against Olfr187,-0.975 (inactive)
5,GGGAGAUGUUGUCAGGGUCTT against Rnasel,-0.476 (inactive)
6,GAAGAGACCUUCACAAAGUTT against Hnrnpll,-1.52 (inactive)
7,GGUGCUGCUUUAUUCCUGGTT against Dhcr7,-0.632 (inactive)
8,GGUUUUGGACCAGAUGAGCTT against Abi3,0.0276 (inactive)
9,GGAAGAAUCGCUGCUACCGTT against Mrpl20,1.06 (inactive)
10,GCGGAUCUGCUUUUUGCACTT against Ttc14,-0.105 (inactive)
11,GGCAAGAUGCACAAGACUUTT against Cacna1s,2.6 (active)
12,GGAGAAGAAGAACAGGACATT against Rnf186,2.35 (active)
13,CCCUCUUUAUCGUCUGUGATT against Gpha2,-2.89 (active)
14,GGAAGAACUUCAGAAUGCATT against Slirp,-0.627 (inactive)
15,GCCACGAAGGUACUAUGUATT against Tbce,0.176 (inactive)
16,GGAGAUGAUUGACCGGCUATT against Epc1,-1.03 (inactive)
17,GCAGCUCUGCGGAAGCUUUTT against Olfr1350,-0.505 (inactive)
18,GGAUACUGCCAUUCAUAGGTT against Cstdc2,-0.182 (inactive)
19,GGUGUACUGAUUUUGAAGATT against Msh3,0.858 (inactive)
20,GGCACAGUUCUGGAAGAUGTT against Qtrt1,-1.02 (inactive)
21,GCAACAUGUAGGCAACAUCTT against Tmx2,-0.179 (inactive)
22,GGAACAUCUUCAAAGAAGATT against Minar1,-0.963 (inactive)

row,Sequence,z-score
1,GGAGCUAAAUGGCUCUGAUTT against Boc,2.98 (active)
2,GCUGAUGUUAAAUUCGCAGTT against Serpinb3b,1.33 (inactive)
3,GGCAAGGAAUCAAUGUCUCTT against Fscn2,-0.229 (inactive)
4,CCAUAUGAUAAGCAUAAGCTT against Zfp449,0.149 (inactive)
5,GGACCUUUCUGAAGUCCAATT against Ahsp,-0.0978 (inactive)
6,GGCAAAAUGAUCUGCUUUCTT against Trim69,-0.125 (inactive)
7,GGACAGAGUUACCUAGGCATT against Ticrr,-2.81 (active)
8,GGAAUCGGUGGCCAUCAAUTT against Olfr771,0.458 (inactive)
9,GGACAUUUUUCAUUUGUGATT against Zfhx4,1.28 (inactive)
10,GCUUCCCUGCCGUGAUGAUTT against Git1,-1.15 (inactive)
11,GGAGGUGCGCUUCUUUAACTT against Chst5,0.24 (inactive)
12,CCAGCUAGUGAUGUCAAAATT against Bri3bp,-0.0406 (inactive)
13,GGUGUCUUUUUUUACAAGATT against Tnfsf11,0.233 (inactive)
14,GGACAAGACUCUCAGUUCATT against Atpaf1,0.77 (inactive)
15,GGUGAUAAUUAAUGUCUUGTT against Naip1,2.08 (active)
16,CCGUCUAUUAGUGAAGAUGTT against Pex1,0.0157 (inactive)
17,GGUUAUUUUGGCUAUAAGATT against Traf3,-4 (active)
18,GCCCUACACCUGUAUUACATT against Tas1r3,-0.964 (inactive)
19,GGUUACUGCUCUCAUGUACTT against Olfr247,-1.28 (inactive)
20,GGAUGUGGUUCGAGUAUGGTT against Pou5f1,1.79 (inactive)
21,CCUCUGCGCAAUUUAGAGATT against Npb,1.1 (inactive)
22,CCGUGGACUAUAACAACUCTT against Mgat5b,1.61 (inactive)

row,Sequence,z-score
1,GGAAGACUCACGGCUCAAATT against Ccdc124,-1.48 (inactive)
2,CCAAGAUGCACAGUGAUAATT against Pknox2,-0.925 (inactive)
3,GGUACCUCUACACAGAUGATT against Fgf21,0.0136 (inactive)
4,GGAAGAAAUGUCAUCACAATT against Heph,0.193 (inactive)
5,GGAAUGGGCAGUAUGAGUUTT against Ocrl,-1.73 (inactive)
6,GGACCAAGGAAUAUUUCCCTT against Serpinb9b,-0.564 (inactive)
7,GGGAUGACCUGCCAUUCAUTT against Atp7a,3.47 (active)
8,GGCAAUAAUCUUAGAGGUUTT against 9530068E07Rik,0.499 (inactive)
9,GGCAACAAUAGUUCAGAAGTT against Rps6ka5,1.5 (inactive)
10,GGAGGAACACAAGAUUUUCTT against Ppp2r5c,-0.322 (inactive)
11,GCUAUUGCCUUAGAUCCAUTT against Lrp6,0.384 (inactive)
12,CCUGAAUUCAGUCUGUUUUTT against Depdc1b,-0.931 (inactive)
13,GCGGGCCAUGACAAUUACUTT against Slc45a1,0.566 (inactive)
14,CCCUAAAACCAAAUGUACATT against Tet2,1.7 (inactive)
15,GGCAGUGUGUUAGAUUCUUTT against Cts3,2.35 (active)
16,GCCUCCUGAAUGAUGACAUTT against Klk1b24,-0.97 (inactive)
17,GGGAAUUUAAUUUUUCGUGTT against Sfn,-0.642 (inactive)
18,CCUCAUGUCUGGCAUCUUGTT against Egr4,-1.7 (inactive)
19,GCGAGAGAUCCCUCUGAAATT against Pigs,-0.284 (inactive)
20,GCAGUAGUCUUGGAAUUAATT against Bhlhe41,2.15 (active)
21,GGAUAUUGAUUGCUUUGUUTT against Uox,1.41 (inactive)
22,GGAUGACAAGGUUAAGCUATT against Golm2,-0.0855 (inactive)

row,Sequence,z-score
1,GGAAGAUGUCUCCUAUGAGTT against Hebp1,-2.42 (active)
2,GGAACAUCAAGGGAAUUAUTT against Zfp638,2.36 (active)
3,CGAUUCAAGGUAACAUAGATT against Esrrg,1.66 (inactive)
4,CCUUUGGAAUUUCUAAUACTT against Stil,-0.286 (inactive)
5,GCGGGAAUGAAGAAACACGTT against Eea1,0.801 (inactive)
6,GGGCUUUGAUCAGUUCUACTT against Hoxd11,1.88 (inactive)
7,GGACUCAUAUCCUUACAUATT against AI854703,-0.0584 (inactive)
8,GGUCAUUGGCACCAACAAGTT against Tgfbi,-0.722 (inactive)
9,GGACUUCAAGGACUUCUACTT against Crtap,0.112 (inactive)
10,CCCAUUGAACAGGAUGUUATT against Coq9,-0.292 (inactive)
11,GCAGUUCCCAUAGUUUUCUTT against Il1r2,6.07 (active)
12,CCUCCUUAUCCAUAAUAUUTT against Slc35a3,0.727 (inactive)
13,GCGAAAUCCUGGGCUACUCTT against Dyrk4,-0.32 (inactive)
14,GGAAUAAGGAAGUUAUUGGTT against Olfr706,-0.356 (inactive)
15,GGAAGUUCCGUCGAUUUGATT against Cyp8b1,-0.604 (inactive)
16,GCUAACUUAGAUAUCCAGGTT against Abtb2,0.125 (inactive)
17,CCCAGCAUGGAUCAAGCACTT against Krt73,0.864 (inactive)
18,GGAUGACUGAAUGAUGGGATT against Tcl1b5,-2.15 (active)
19,CGGGAUCUAUCCACUGAUGTT against Nrbp2,-0.983 (inactive)
20,CCACUUCCAUAGAGAUUUUTT against Tmx3,2.93 (active)
21,CCACAUCUGAGACUAUUCATT against Crhr1,2.46 (active)
22,GCAUAUGAUGGUCCUUACCTT against Cox6b1,0.019 (inactive)

row,Sequence,z-score
1,GCAGGUCACUUUCUAGAGATT against Srsf3,-2.25 (active)
2,GAAGCAGAACUUGAGCAAGTT against Phgdh,2.07 (active)
3,GGAGAGAUGUUUAUGAAUATT against Slc6a14,-0.429 (inactive)
4,GGUGUUUUAAGAUUGAAUGTT against Ccn1,0.782 (inactive)
5,CCCUAUGCAAUAUAUAGACTT against Tmsb15l,0.174 (inactive)
6,GGGUUUUCAAAGACAAGAUTT against Frmd6,1.47 (inactive)
7,GGUGCGAAGGAAAUUGCACTT against Mrps26,1 (inactive)
8,GGAAGAAAAAAAAUCUCCATT against Frmd3,0.577 (inactive)
9,GGCAUUCAUGACAAUGGCUTT against Rab1b,-1.89 (inactive)
10,GGUUUUUGCUGAGUCUUGCTT against Olfr299,0.00611 (inactive)
11,GGAUGUUCUCAAACUACAATT against Kdm1b,0.702 (inactive)
12,GGCUGACUGGACAAUAAAGTT against Krt85,-1.28 (inactive)
13,GGUCUUGGCACAAUUACAUTT against Actl6a,-2.07 (active)
14,GGAGACUAUUACCAUACUGTT against P4ha2,-0.991 (inactive)
15,CCCUGUUGAUGAACAAAUCTT against Ddt,-0.262 (inactive)
16,GGCCAACUUUUUUCACCCATT against Git1,-2.19 (active)
17,GGUUGGCACAACUGUGUACTT against Cr2,-0.0754 (inactive)
18,CCAGAUUAUGACAAAGCGUTT against Glyat,-0.0538 (inactive)
19,GCUGAACGGUCUCAAACAGTT against Cdca3,0.395 (inactive)
20,GGGCAAAUCCUUUAGUUUGTT against Siae,-0.62 (inactive)
